How the values were obtained:
Assay in all cases: DAPPL (digital affinity profiling via proximity ligation, sequencing); 10 mM Tris-HCl pH 7.5, 50 mM NaCl, 1 mM DTT, 4% glycerol, room temperature, 30 min; GST-TFs on glutathione beads, 16-mer random dsDNA library, 0.1% formaldehyde crosslink after washing; high values mean tight binding
Conditions in all cases: protein: recombinant; tags: N-terminal GST; dsDNA, one strand shown
FLI1 = target: T1, FLI1 (Homo sapiens, UniProt Q01543 1-452)
T1 sequence: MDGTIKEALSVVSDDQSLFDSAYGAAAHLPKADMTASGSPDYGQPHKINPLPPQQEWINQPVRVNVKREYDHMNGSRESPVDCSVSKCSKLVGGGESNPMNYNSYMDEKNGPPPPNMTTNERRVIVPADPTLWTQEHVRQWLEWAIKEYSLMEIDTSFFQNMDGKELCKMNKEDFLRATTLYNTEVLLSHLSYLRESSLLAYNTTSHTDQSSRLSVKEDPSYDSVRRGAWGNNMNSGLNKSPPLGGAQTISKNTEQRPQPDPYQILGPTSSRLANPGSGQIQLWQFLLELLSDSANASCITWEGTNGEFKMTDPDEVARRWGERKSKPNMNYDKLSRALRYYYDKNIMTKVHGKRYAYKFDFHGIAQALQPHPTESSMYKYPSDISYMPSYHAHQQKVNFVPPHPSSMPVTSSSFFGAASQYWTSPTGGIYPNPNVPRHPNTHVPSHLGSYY
Procedure, shortened: (§1)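 Binding signal is defined as a hexamer's read frequency for one factor over its frequency for the tag-only sample. To obtain reads, GST-fused human transcription factors were expressed in yeast, captured on glutathione beads, barcoded with DNA and pooled with that sample. Pools met 200 nmole of a 16-mer random double-stranded DNA library in Tris/NaCl/DTT/glycerol buffer for 30 min at room temperature before washing, 0.1% formaldehyde crosslinking, proximity ligation (BsaI/T4 ligase, 1 h, 37 °C), PCR and Illumina NextSeq500 sequencing.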

ELK1 = target: T2, ELK1 (Homo sapiens, UniProt P19419 1-428)
T2 sequence: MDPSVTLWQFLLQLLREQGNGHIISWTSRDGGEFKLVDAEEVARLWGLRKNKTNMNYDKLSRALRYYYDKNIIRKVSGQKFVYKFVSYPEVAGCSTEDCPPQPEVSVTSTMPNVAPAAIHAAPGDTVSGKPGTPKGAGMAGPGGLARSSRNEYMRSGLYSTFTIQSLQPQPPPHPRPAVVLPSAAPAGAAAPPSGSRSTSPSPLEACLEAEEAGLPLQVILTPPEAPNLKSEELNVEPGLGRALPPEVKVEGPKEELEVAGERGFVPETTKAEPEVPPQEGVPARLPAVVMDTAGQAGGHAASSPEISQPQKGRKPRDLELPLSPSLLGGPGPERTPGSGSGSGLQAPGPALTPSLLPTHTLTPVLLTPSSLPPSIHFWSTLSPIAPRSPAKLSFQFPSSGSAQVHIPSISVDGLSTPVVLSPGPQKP
Procedure, shortened: as §1

GABPA = target: T3, GABPA (Homo sapiens, UniProt Q06546 1-454)
T3 sequence: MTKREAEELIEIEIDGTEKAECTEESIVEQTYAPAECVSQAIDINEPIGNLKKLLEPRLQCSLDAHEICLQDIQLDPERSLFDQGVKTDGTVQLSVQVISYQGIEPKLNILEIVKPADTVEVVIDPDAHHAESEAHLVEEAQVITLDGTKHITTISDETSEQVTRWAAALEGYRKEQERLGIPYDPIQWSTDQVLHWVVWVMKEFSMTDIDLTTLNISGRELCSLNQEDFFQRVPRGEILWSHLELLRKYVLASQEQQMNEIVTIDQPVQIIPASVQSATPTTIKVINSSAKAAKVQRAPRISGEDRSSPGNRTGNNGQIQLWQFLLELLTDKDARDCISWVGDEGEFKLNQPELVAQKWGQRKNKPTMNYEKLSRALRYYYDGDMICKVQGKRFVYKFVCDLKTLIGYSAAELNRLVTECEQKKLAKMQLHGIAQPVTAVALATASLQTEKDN
Procedure, shortened: as §1

ERG = target: T4, ERG (Homo sapiens, UniProt P11308 1-479)
T4 sequence: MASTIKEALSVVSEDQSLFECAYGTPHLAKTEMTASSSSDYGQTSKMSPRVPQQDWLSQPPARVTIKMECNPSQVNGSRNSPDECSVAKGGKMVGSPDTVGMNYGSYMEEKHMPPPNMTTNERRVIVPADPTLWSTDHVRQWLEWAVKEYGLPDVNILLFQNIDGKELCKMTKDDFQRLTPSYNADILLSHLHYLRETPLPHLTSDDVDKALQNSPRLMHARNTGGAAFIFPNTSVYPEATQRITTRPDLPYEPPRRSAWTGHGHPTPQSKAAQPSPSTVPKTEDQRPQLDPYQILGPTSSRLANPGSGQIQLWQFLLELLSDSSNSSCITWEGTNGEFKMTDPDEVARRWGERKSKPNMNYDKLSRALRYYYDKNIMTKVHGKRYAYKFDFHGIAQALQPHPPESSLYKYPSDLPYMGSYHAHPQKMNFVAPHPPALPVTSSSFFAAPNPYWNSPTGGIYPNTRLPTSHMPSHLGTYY
Procedure, shortened: as §1

ELF1 = ELF1 (Homo sapiens, UniProt P32519 1-619)
Chain of ELF1 (P32519 whole entry): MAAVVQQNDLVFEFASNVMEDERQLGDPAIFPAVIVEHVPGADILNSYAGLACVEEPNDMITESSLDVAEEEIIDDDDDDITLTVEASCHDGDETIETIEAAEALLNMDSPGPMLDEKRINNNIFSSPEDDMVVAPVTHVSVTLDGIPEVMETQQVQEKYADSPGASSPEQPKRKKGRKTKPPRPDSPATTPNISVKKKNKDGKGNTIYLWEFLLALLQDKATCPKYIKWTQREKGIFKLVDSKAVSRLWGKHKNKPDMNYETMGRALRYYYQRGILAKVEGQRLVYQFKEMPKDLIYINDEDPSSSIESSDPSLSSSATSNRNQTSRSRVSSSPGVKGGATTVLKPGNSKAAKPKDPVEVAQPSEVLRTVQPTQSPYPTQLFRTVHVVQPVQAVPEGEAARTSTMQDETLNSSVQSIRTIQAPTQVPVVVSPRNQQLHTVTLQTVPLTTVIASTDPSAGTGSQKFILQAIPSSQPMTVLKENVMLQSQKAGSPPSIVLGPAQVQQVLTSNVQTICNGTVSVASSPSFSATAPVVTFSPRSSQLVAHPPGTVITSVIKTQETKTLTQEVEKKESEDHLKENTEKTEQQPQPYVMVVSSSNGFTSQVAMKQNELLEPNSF
Procedure, shortened: as §1

EHF = target: T5, EHF (Homo sapiens, UniProt Q9NZC4 1-300)
T5 sequence: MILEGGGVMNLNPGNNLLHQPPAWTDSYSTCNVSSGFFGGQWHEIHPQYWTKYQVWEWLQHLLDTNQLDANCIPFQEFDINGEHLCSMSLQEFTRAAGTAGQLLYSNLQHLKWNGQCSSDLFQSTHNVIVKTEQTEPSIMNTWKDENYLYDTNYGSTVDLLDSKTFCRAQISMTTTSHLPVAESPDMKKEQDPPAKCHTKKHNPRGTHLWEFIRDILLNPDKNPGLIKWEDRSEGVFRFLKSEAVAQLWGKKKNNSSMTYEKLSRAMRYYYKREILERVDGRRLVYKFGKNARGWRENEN
Procedure, shortened: as §1

SPIB = SPIB (Homo sapiens, UniProt Q01892 1-262)
Chain of SPIB (Q01892 whole entry): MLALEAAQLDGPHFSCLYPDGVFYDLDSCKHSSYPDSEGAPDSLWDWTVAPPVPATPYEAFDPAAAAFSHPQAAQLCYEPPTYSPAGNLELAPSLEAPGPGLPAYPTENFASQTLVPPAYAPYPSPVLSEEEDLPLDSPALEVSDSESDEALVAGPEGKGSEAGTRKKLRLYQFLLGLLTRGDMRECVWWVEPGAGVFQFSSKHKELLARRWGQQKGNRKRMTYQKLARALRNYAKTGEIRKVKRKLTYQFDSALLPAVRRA
Procedure, shortened: as §1

ELK3 = target: T6, ELK3 (Homo sapiens, UniProt P41970 1-407)
T6 sequence: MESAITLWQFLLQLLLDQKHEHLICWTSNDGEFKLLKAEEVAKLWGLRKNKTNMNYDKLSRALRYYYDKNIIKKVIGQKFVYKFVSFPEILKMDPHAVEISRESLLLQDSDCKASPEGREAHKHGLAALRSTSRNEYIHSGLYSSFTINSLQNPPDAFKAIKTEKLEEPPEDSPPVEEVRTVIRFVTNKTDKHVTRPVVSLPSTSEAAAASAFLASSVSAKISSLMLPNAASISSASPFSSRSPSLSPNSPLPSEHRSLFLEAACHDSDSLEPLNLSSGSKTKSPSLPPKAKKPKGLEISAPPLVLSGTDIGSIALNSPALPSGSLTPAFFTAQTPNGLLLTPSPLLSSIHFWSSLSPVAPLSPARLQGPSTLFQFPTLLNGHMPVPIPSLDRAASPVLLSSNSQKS
Procedure, shortened: as §1

SPI1 = SPI1 (Homo sapiens, UniProt P17947 1-270)
Procedure, shortened: as §1

| Sequence | binding signal (FLI1) | binding signal (ELK1) | binding signal (GABPA) | binding signal (ERG) | binding signal (ELF1) | binding signal (EHF) | binding signal (SPIB) | binding signal (ELK3) | binding signal (SPI1) |
| --- | --- | --- | --- | --- | --- | --- | --- | --- | --- |
| ACACCC | 1.18 fold enrichment (6-mer frequency, TF over GST control) | 1.16 fold enrichment (6-mer frequency, TF over GST control) | 1.16 fold enrichment (6-mer frequency, TF over GST control) | 1.11 fold enrichment (6-mer frequency, TF over GST control) | 1.09 fold enrichment (6-mer frequency, TF over GST control) | 1.11 fold enrichment (6-mer frequency, TF over GST control) | 1.17 fold enrichment (6-mer frequency, TF over GST control) | 1.08 fold enrichment (6-mer frequency, TF over GST control) |  |
| GCGCCC | 1.07 fold enrichment (6-mer frequency, TF over GST control) | 1.1 fold enrichment (6-mer frequency, TF over GST control) | 1.11 fold enrichment (6-mer frequency, TF over GST control) | 1.13 fold enrichment (6-mer frequency, TF over GST control) | 1.11 fold enrichment (6-mer frequency, TF over GST control) | 1.03 fold enrichment (6-mer frequency, TF over GST control) | 1.09 fold enrichment (6-mer frequency, TF over GST control) | 1.18 fold enrichment (6-mer frequency, TF over GST control) |  |
| CTACAG | 1.17 fold enrichment (6-mer frequency, TF over GST control) | 1.01 fold enrichment (6-mer frequency, TF over GST control) | 1.16 fold enrichment (6-mer frequency, TF over GST control) | 1.03 fold enrichment (6-mer frequency, TF over GST control) | 1.08 fold enrichment (6-mer frequency, TF over GST control) | 1.05 fold enrichment (6-mer frequency, TF over GST control) |  | 1.08 fold enrichment (6-mer frequency, TF over GST control) |  |
| CGCTTG | 1.1 fold enrichment (6-mer frequency, TF over GST control) | 1.14 fold enrichment (6-mer frequency, TF over GST control) | 1.09 fold enrichment (6-mer frequency, TF over GST control) | 1.05 fold enrichment (6-mer frequency, TF over GST control) | 1.07 fold enrichment (6-mer frequency, TF over GST control) | 1.04 fold enrichment (6-mer frequency, TF over GST control) | 1.25 fold enrichment (6-mer frequency, TF over GST control) | 1.07 fold enrichment (6-mer frequency, TF over GST control) |  |
| ATCGCA | 1.07 fold enrichment (6-mer frequency, TF over GST control) | 1.07 fold enrichment (6-mer frequency, TF over GST control) | 1.1 fold enrichment (6-mer frequency, TF over GST control) | 1.03 fold enrichment (6-mer frequency, TF over GST control) | 1.08 fold enrichment (6-mer frequency, TF over GST control) | 1.02 fold enrichment (6-mer frequency, TF over GST control) |  | 1.06 fold enrichment (6-mer frequency, TF over GST control) |  |
| TCGACG | 1.23 fold enrichment (6-mer frequency, TF over GST control) | 1.14 fold enrichment (6-mer frequency, TF over GST control) | 1.06 fold enrichment (6-mer frequency, TF over GST control) | 1.04 fold enrichment (6-mer frequency, TF over GST control) | 1.1 fold enrichment (6-mer frequency, TF over GST control) | 1.21 fold enrichment (6-mer frequency, TF over GST control) | 1.05 fold enrichment (6-mer frequency, TF over GST control) | 1.02 fold enrichment (6-mer frequency, TF over GST control) |  |
| CAACGA | 1.05 fold enrichment (6-mer frequency, TF over GST control) | 1.08 fold enrichment (6-mer frequency, TF over GST control) | 1.08 fold enrichment (6-mer frequency, TF over GST control) | 1.07 fold enrichment (6-mer frequency, TF over GST control) | 1.1 fold enrichment (6-mer frequency, TF over GST control) | 1.01 fold enrichment (6-mer frequency, TF over GST control) | 1.03 fold enrichment (6-mer frequency, TF over GST control) | 1.09 fold enrichment (6-mer frequency, TF over GST control) |  |
| GATGGT | 1.25 fold enrichment (6-mer frequency, TF over GST control) | 1.16 fold enrichment (6-mer frequency, TF over GST control) | 1.16 fold enrichment (6-mer frequency, TF over GST control) | 1.23 fold enrichment (6-mer frequency, TF over GST control) | 1.14 fold enrichment (6-mer frequency, TF over GST control) | 1.06 fold enrichment (6-mer frequency, TF over GST control) | 1.19 fold enrichment (6-mer frequency, TF over GST control) | 1.17 fold enrichment (6-mer frequency, TF over GST control) |  |
| AAGGTT | 1.09 fold enrichment (6-mer frequency, TF over GST control) | 1.15 fold enrichment (6-mer frequency, TF over GST control) | 1.13 fold enrichment (6-mer frequency, TF over GST control) | 1.07 fold enrichment (6-mer frequency, TF over GST control) | 1.05 fold enrichment (6-mer frequency, TF over GST control) | 1.1 fold enrichment (6-mer frequency, TF over GST control) | 1.01 fold enrichment (6-mer frequency, TF over GST control) | 1.12 fold enrichment (6-mer frequency, TF over GST control) |  |
| GCTTTT | 1.06 fold enrichment (6-mer frequency, TF over GST control) | 1.05 fold enrichment (6-mer frequency, TF over GST control) | 1.16 fold enrichment (6-mer frequency, TF over GST control) | 1 fold enrichment (6-mer frequency, TF over GST control) | 1.09 fold enrichment (6-mer frequency, TF over GST control) |  | 1.16 fold enrichment (6-mer frequency, TF over GST control) | 1.11 fold enrichment (6-mer frequency, TF over GST control) | 1.33 fold enrichment (6-mer frequency, TF over GST control) |
| CCTGGG | 1.16 fold enrichment (6-mer frequency, TF over GST control) | 1.18 fold enrichment (6-mer frequency, TF over GST control) | 1.15 fold enrichment (6-mer frequency, TF over GST control) | 1.16 fold enrichment (6-mer frequency, TF over GST control) | 1.18 fold enrichment (6-mer frequency, TF over GST control) |  | 1.08 fold enrichment (6-mer frequency, TF over GST control) |  | 1.11 fold enrichment (6-mer frequency, TF over GST control) |
| TTCGGC | 1.03 fold enrichment (6-mer frequency, TF over GST control) | 1.14 fold enrichment (6-mer frequency, TF over GST control) | 1.22 fold enrichment (6-mer frequency, TF over GST control) | 1.08 fold enrichment (6-mer frequency, TF over GST control) | 1 fold enrichment (6-mer frequency, TF over GST control) |  | 1.02 fold enrichment (6-mer frequency, TF over GST control) |  | 1.04 fold enrichment (6-mer frequency, TF over GST control) |
| AATGGA | 1.01 fold enrichment (6-mer frequency, TF over GST control) | 1.01 fold enrichment (6-mer frequency, TF over GST control) | 1.01 fold enrichment (6-mer frequency, TF over GST control) | 1.06 fold enrichment (6-mer frequency, TF over GST control) | 1.03 fold enrichment (6-mer frequency, TF over GST control) |  | 1.06 fold enrichment (6-mer frequency, TF over GST control) |  | 1.06 fold enrichment (6-mer frequency, TF over GST control) |
| AGGTAT | 1.06 fold enrichment (6-mer frequency, TF over GST control) | 1.06 fold enrichment (6-mer frequency, TF over GST control) | 1.07 fold enrichment (6-mer frequency, TF over GST control) | 1.04 fold enrichment (6-mer frequency, TF over GST control) | 1.04 fold enrichment (6-mer frequency, TF over GST control) |  | 1 fold enrichment (6-mer frequency, TF over GST control) |  | 1.04 fold enrichment (6-mer frequency, TF over GST control) |
| AGCATC | 1.03 fold enrichment (6-mer frequency, TF over GST control) | 1.12 fold enrichment (6-mer frequency, TF over GST control) | 1.03 fold enrichment (6-mer frequency, TF over GST control) | 1.04 fold enrichment (6-mer frequency, TF over GST control) | 1.02 fold enrichment (6-mer frequency, TF over GST control) | 1.02 fold enrichment (6-mer frequency, TF over GST control) | 1.02 fold enrichment (6-mer frequency, TF over GST control) | 1.1 fold enrichment (6-mer frequency, TF over GST control) |  |
